One sequence from publication PMC7862700, “An all-to-all approach to the identification of sequence-specific readers for epigenetic DNA modifications on cytosine” can be followed below.

What all share (assay): DAPPL (digital affinity profiling via proximity ligation, sequencing); 10 mM Tris-HCl pH 7.5, 50 mM NaCl, 1 mM DTT, 4% glycerol, room temperature, 30 min; GST-TFs on glutathione beads, 16-mer random dsDNA library, 0.1% formaldehyde crosslink after washing; high values mean tight binding
One test has as its target T1, FEV (Homo sapiens, UniProt Q99581 1-238).
T1 sequence: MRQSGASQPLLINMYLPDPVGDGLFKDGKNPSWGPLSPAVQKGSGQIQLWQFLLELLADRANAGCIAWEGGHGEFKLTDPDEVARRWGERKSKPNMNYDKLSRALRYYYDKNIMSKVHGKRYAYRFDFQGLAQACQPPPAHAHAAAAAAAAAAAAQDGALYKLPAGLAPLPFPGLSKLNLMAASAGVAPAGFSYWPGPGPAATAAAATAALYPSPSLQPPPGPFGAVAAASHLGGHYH
As to conditions: protein: recombinant; tags: N-terminal GST; dsDNA, one strand shown. The method, boiled down:
(§1)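 Binding signal is defined as a hexamer's read frequency for one factor over its frequency for the tag-only sample. To obtain reads, GST-fused human transcription factors were expressed in yeast, captured on glutathione beads, barcoded with DNA and pooled with that sample. Pools met 200 nmole of a 16-mer random double-stranded DNA library in Tris/NaCl/DTT/glycerol buffer for 30 min at room temperature before washing, 0.1% formaldehyde crosslinking, proximity ligation (BsaI/T4 ligase, 1 h, 37 °C), PCR and Illumina NextSeq500 sequencing.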

A further test deals with ETV5 (Homo sapiens, UniProt P41161 1-510). As to conditions: protein: recombinant; tags: N-terminal GST; dsDNA, one strand shown. In outline:
as §1

For a further test, the target named is HSF1 (Homo sapiens, UniProt Q00613 1-529). To be noted: protein: recombinant; tags: N-terminal GST; chain copies: 3; dsDNA, one strand shown. In outline:
as §1

A further test concerns the target T2, SPIC (Homo sapiens, UniProt Q8N5J4 1-248).
T2 sequence: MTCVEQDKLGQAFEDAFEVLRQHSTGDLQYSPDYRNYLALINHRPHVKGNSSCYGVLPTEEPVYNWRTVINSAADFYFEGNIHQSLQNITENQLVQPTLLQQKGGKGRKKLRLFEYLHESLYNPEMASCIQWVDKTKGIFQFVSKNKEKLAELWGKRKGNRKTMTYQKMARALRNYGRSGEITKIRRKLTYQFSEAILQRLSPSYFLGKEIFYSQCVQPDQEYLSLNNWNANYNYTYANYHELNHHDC
As to conditions: protein: recombinant; tags: N-terminal GST; dsDNA, one strand shown. The method, boiled down:
as §1

The target of a further test is ELF4 (Homo sapiens, UniProt Q99607 1-663). As to conditions: protein: recombinant; tags: N-terminal GST; dsDNA, one strand shown. In outline: as §1
ELF4, sequence (Q99607 whole entry): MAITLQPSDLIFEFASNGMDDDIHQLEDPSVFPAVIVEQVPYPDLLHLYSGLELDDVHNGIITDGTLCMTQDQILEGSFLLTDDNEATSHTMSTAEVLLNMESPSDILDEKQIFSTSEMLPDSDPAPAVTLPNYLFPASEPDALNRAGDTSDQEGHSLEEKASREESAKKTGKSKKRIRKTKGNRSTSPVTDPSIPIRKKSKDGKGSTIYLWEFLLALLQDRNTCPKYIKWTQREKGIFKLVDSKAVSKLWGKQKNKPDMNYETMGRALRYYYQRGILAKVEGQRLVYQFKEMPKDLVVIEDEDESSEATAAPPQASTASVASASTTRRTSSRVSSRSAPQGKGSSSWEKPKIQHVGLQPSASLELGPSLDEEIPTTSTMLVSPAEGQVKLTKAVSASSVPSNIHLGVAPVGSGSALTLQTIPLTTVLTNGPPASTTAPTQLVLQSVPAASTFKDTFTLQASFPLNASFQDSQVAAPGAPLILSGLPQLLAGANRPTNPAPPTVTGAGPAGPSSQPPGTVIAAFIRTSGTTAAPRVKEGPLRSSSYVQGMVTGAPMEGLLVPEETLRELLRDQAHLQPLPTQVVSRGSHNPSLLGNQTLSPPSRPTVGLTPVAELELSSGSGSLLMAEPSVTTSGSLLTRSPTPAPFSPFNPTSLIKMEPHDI
The next test concerns the target T3, ELK4 (Homo sapiens, UniProt P28324-2 1-405).
T3 sequence: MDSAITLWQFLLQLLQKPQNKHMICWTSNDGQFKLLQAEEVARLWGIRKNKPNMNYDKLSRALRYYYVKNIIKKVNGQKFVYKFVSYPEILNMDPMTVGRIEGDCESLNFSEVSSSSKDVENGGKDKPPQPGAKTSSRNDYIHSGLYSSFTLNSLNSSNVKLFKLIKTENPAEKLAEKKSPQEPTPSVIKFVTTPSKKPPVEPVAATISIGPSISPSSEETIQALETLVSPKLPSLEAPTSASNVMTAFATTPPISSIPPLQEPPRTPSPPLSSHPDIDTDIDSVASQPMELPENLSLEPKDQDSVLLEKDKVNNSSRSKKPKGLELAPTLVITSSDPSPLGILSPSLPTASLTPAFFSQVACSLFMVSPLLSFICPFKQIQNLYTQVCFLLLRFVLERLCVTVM
To be noted: protein: recombinant; tags: N-terminal GST; dsDNA, one strand shown. The method, boiled down:
as §1

For a further test, the target named is T4, ETV2 (Homo sapiens, UniProt O00321 1-342).
T4 sequence: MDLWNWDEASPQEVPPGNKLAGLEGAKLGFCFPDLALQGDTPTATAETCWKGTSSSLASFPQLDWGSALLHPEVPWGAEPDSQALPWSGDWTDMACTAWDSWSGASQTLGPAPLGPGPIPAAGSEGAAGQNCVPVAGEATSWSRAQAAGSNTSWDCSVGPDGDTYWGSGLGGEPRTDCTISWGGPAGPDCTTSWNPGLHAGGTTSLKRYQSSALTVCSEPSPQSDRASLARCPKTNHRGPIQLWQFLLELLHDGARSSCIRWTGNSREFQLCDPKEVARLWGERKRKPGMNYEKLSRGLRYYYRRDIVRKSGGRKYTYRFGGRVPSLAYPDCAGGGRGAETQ
As to conditions: protein: recombinant; tags: N-terminal GST; dsDNA, one strand shown. The method, boiled down:
as §1

In the next test the target is T5, ELF3 (Homo sapiens, UniProt P78545 1-371).
T5 sequence: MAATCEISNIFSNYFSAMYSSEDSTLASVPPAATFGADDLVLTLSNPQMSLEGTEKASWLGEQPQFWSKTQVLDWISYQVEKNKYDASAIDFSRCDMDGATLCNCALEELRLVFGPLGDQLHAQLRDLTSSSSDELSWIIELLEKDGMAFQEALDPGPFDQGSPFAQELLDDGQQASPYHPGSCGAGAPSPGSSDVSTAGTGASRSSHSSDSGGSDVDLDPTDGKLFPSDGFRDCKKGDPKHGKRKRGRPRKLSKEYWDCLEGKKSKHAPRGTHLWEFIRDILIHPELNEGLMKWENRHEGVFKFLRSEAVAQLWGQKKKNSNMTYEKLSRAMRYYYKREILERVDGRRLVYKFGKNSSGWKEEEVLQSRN
As to conditions: protein: recombinant; tags: N-terminal GST; dsDNA, one strand shown. The method, boiled down: as §1

The next test has as its target CRX (Homo sapiens, UniProt O43186 1-299). As to conditions: protein: recombinant; tags: N-terminal GST; dsDNA, one strand shown. In outline:
as §1

Another test addresses ETV1 (Homo sapiens, UniProt P50549 1-477). To be noted: protein: recombinant; tags: N-terminal GST; dsDNA, one strand shown. The method, boiled down:
as §1

For the next test, the target named is T6, ERF (Homo sapiens, UniProt P50548 1-548).
T6 sequence: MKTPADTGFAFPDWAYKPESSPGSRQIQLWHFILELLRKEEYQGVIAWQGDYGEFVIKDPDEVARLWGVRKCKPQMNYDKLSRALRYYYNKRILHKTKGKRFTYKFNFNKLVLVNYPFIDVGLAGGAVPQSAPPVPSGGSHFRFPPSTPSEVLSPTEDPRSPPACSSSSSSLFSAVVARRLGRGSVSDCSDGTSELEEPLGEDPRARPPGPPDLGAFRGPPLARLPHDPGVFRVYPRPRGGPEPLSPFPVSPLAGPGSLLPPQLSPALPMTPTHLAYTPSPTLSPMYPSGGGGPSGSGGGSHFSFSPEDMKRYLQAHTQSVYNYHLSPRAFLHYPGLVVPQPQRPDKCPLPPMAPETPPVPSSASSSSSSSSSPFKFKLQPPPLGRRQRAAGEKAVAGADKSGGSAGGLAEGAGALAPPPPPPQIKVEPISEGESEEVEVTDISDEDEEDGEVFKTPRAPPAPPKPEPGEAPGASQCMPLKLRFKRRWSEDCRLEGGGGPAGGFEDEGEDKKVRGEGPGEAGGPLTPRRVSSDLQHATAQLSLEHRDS
To be noted: protein: recombinant; tags: N-terminal GST; dsDNA, one strand shown. In outline: as §1

The next test has as its target T7, ETV3L (Homo sapiens, UniProt Q6ZN32 1-361).
T7 sequence: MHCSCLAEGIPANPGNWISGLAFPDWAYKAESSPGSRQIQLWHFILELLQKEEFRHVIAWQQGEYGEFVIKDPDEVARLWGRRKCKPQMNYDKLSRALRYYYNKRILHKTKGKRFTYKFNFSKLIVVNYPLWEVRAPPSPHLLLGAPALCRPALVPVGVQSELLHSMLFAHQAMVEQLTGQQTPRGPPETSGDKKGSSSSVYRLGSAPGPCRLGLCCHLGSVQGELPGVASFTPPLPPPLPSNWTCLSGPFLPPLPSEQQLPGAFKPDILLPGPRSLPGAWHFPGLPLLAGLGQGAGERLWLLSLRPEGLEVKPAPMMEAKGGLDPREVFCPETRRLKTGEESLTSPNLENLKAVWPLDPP
As to conditions: protein: recombinant; tags: N-terminal GST; dsDNA, one strand shown. The method, boiled down:
as §1

The target in the next test is T8, ETS2 (Homo sapiens, UniProt P15036 1-469).
T8 sequence: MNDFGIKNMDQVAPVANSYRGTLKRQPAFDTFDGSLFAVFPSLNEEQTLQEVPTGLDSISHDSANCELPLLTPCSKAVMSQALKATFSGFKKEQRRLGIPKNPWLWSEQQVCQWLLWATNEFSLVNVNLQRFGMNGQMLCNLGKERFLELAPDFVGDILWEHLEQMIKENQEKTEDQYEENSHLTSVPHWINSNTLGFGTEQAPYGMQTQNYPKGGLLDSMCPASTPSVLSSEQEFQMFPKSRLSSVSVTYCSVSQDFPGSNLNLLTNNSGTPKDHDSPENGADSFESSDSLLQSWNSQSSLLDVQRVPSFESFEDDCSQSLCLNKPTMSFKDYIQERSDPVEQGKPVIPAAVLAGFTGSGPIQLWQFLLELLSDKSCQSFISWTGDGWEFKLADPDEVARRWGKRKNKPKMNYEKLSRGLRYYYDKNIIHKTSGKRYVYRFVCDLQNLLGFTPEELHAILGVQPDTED
To be noted: protein: recombinant; tags: N-terminal GST; dsDNA, one strand shown. The method, boiled down: as §1

The next test deals with T9, SPDEF (Homo sapiens, UniProt O95238 1-335).
T9 sequence: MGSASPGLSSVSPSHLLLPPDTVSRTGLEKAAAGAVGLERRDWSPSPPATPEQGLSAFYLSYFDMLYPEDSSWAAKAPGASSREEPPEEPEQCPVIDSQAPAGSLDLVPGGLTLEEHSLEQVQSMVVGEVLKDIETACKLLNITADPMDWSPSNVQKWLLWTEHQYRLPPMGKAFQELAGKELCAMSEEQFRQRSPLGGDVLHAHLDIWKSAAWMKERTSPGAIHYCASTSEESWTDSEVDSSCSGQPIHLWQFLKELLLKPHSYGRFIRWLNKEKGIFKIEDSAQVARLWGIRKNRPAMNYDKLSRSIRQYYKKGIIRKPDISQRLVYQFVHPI
To be noted: protein: recombinant; tags: N-terminal GST; dsDNA, one strand shown. The method, boiled down: as §1

In another test the target is T10, ETV7 (Homo sapiens, UniProt Q9Y603 1-341).
T10 sequence: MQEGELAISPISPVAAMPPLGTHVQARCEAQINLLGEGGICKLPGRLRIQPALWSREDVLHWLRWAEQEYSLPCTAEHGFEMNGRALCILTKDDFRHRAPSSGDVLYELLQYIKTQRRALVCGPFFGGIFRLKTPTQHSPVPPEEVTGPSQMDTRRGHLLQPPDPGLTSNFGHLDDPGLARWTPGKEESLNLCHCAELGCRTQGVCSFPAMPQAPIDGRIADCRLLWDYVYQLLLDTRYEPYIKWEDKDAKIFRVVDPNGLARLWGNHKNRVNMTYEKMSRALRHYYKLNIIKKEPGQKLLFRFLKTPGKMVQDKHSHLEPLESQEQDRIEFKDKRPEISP
As to conditions: protein: recombinant; tags: N-terminal GST; dsDNA, one strand shown. The method, boiled down:
as §1

For another test, the target named is T11, ELF5 (Homo sapiens, UniProt Q9UKW6-2 1-255).
T11 sequence: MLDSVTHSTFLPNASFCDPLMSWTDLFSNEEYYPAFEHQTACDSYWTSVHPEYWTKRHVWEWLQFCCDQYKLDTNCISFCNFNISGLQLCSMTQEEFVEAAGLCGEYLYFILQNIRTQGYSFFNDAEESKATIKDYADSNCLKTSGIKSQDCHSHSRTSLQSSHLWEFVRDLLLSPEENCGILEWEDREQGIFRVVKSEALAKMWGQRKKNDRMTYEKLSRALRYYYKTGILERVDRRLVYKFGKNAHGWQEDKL
To be noted: protein: recombinant; tags: N-terminal GST; dsDNA, one strand shown. In outline:
as §1

The target of the next test is T12, ETV3 (Homo sapiens, UniProt P41162-2 1-143).
T12 sequence: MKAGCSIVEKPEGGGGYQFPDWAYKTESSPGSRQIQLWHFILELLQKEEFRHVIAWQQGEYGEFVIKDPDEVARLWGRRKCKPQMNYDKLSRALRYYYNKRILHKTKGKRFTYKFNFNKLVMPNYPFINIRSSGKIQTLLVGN
To be noted: protein: recombinant; tags: N-terminal GST; dsDNA, one strand shown. The method, boiled down:
as §1

A further test concerns the target ETV6 (Homo sapiens, UniProt P41212 1-452). To be noted: protein: recombinant; tags: N-terminal GST; dsDNA, one strand shown. The method, boiled down: as §1

HSF1, sequence (Q00613 whole entry): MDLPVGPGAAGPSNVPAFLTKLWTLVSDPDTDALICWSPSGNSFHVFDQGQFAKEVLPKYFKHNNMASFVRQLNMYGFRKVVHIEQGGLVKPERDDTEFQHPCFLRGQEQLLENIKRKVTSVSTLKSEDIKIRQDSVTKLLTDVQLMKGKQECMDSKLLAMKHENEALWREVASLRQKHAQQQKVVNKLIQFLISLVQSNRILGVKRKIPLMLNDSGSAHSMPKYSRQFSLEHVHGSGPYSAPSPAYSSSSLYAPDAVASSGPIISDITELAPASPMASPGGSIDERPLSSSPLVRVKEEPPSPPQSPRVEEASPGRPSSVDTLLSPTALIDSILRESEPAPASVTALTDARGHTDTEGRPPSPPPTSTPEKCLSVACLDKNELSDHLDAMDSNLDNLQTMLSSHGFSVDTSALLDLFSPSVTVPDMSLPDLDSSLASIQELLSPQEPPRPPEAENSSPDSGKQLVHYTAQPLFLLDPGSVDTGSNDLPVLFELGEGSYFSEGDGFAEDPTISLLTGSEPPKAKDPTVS
ETV6, sequence (P41212 whole entry): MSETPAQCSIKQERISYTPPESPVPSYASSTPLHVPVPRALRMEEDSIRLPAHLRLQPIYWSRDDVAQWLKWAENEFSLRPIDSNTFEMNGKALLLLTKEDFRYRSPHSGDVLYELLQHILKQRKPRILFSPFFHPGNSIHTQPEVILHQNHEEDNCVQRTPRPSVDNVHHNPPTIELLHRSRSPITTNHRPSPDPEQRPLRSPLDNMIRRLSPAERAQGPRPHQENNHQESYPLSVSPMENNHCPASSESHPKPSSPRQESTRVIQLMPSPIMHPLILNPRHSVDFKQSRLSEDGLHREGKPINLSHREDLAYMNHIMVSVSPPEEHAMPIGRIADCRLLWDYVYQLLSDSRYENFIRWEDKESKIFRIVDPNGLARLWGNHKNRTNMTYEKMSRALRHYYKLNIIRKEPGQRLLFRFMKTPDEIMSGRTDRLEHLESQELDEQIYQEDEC
ETV5, sequence (P41161 whole entry): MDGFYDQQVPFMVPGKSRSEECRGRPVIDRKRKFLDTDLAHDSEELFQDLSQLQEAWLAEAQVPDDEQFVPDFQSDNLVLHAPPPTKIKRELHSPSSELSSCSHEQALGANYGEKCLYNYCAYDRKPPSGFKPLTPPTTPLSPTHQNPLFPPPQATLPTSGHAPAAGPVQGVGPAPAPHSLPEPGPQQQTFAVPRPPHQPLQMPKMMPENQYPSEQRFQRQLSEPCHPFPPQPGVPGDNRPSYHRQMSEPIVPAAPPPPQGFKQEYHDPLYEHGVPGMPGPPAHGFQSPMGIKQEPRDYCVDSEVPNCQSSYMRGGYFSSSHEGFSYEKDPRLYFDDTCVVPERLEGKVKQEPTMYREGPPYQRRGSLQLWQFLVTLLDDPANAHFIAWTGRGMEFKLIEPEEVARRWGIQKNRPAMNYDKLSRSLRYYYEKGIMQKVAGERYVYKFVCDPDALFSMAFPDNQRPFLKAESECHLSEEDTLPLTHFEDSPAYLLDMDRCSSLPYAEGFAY
ETV1, sequence (P50549 whole entry): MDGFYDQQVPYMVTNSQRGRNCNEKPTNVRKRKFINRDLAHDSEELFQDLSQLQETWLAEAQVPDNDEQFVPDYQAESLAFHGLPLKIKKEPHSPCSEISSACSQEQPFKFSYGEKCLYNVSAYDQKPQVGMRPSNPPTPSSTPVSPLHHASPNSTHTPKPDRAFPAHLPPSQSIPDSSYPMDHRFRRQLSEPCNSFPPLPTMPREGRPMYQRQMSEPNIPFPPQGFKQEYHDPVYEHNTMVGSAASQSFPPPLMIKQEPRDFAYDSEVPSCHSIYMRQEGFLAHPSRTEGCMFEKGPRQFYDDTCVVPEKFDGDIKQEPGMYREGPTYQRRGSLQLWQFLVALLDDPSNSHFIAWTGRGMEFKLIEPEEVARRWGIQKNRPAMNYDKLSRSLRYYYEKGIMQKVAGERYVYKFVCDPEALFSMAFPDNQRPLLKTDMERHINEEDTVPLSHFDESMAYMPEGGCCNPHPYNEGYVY
CRX, sequence (O43186 whole entry): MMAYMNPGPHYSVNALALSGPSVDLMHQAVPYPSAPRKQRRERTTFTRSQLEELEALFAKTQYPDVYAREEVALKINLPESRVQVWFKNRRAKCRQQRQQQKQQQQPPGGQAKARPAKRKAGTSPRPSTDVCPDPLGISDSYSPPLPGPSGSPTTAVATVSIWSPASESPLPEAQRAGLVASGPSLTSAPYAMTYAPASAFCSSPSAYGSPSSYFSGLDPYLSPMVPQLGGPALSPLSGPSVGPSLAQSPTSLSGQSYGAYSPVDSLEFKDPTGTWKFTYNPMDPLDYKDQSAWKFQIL

With ATCCTA, the binding signal with FEV was 1.32 fold enrichment (6-mer frequency, TF over GST control); with ETV5, 1.37 fold enrichment (6-mer frequency, TF over GST control); with HSF1, 1.61 fold enrichment (6-mer frequency, TF over GST control); with SPIC it was 1.44 fold enrichment (6-mer frequency, TF over GST control); with ELF4, 1.32 fold enrichment (6-mer frequency, TF over GST control); in the test with ELK4, 1.26 fold enrichment (6-mer frequency, TF over GST control). Moreover, the binding signal with ETV2 was 1.41 fold enrichment (6-mer frequency, TF over GST control); with ELF3, 1.24 fold enrichment (6-mer frequency, TF over GST control); with CRX it was 2.19 fold enrichment (6-mer frequency, TF over GST control); with ETV1, 1.32 fold enrichment (6-mer frequency, TF over GST control); with ERF, 1.34 fold enrichment (6-mer frequency, TF over GST control); in the test with ETV3L, 1.32 fold enrichment (6-mer frequency, TF over GST control). Further, the binding signal with ETS2 was 1.43 fold enrichment (6-mer frequency, TF over GST control); in the test with SPDEF, 1.72 fold enrichment (6-mer frequency, TF over GST control); with ETV7, 1.37 fold enrichment (6-mer frequency, TF over GST control); with ELF5 it was 1.45 fold enrichment (6-mer frequency, TF over GST control); with ETV3 it was 1.33 fold enrichment (6-mer frequency, TF over GST control); with ETV6 it was 1.34 fold enrichment (6-mer frequency, TF over GST control).
